± gives the standard deviation.
What follows are sequences tested on EfPiwi piRISC loaded with piRNA #1 (26 nt) (assay: pre-steady-state target cleavage rate (min^-1); auxiliary factor: 500 nM Ephydatia muelleri Gtsf1; guide: piRNA #1 5'p-UGAGGUAGUAGGUUGUAUAGUAUCCA; MIWI and MILI are mouse PIWI proteins and EfPiwi is from a freshwater sponge; tags in brackets are library labels; higher = faster piRNA-guided slicing of the target).
How it was run: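 Using HEPES–potassium acetate buffer at 33 °C, 1 nM active affinity-purified piRISC with a single synthetic guide was mixed with 0.1 nM transcribed, DNA-blocked target RNA library for 0–8 or 0–960 min, with or without 500 nM GTSF1 partner protein. Uncleaved targets were sequenced and normalised to depth and to weakly complementary targets, and three trials were pooled with k3 capped at 0.0001 min^-1. A burst-and-steady-state fit gave the pre-steady-state cleavage rate.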

Row | Sequence | pre-steady-state target cleavage rate
1 | GGAGACCAUACUAUACAACCUACUUGGUCA | 0.00392 ± 0.0029
2 | GGAGACCUUACUCUACAACCUACUACCUCA | 0.0532 ± 0.019
3 | GGAGACCUAUGAACACAACCUACUACCUCA | 0.00896 ± 0.0044
4 | GGAGUGGUUACUUUACAACCUACUACCUCA | 0.00342 ± 0.0031
5 | GGAGACCUAAUAUACAACCUACUACCUCA | 0.0061 ± 0.0043
6 | GGAGACCUAUGAUAUCAACCUACAUGCUCA | < 0.0001
7 | GGAGACGAUACUAUACAACCUACUACCUCA [g2:g24:cont:t1A] | 0.0773 ± 0.024
8 | GGAGAGGAUACUAUACACACCUACUACCUCA | 0.00541 ± 0.0039
9 | GGAGUGGAUACUAAACAACCUACAACCUCA | 0.00162 ± 0.0015
10 | GGAGACCUAUGAUAAGAACCUACUACCACA | < 0.0001
11 | GGAGUGGAUACUAUACAACCUACUCACCUCA | 0.00247 ± 0.0014
12 | GGAGUGGAUACUAUACAACCUACUUCCACA | 0.00294 ± 0.0024
13 | GGAGACCUAAACUAUACAACCUACUACCUCA | 0.00974 ± 0.0047
14 | GGAGUGGAUACUAUACAACCUACAACCACA | 0.00247 ± 0.0019
15 | GGAGACGAUACAAUACAACCUAGUACCUCA | 0.00289 ± 0.0015
16 | GGAGACCUUACUAUACAACCCUACUACCUCA | 0.00411 ± 0.0037
17 | GGAGACCUUACUAUCACAACCUACUACCUCA | 0.00983 ± 0.0039
18 | GGAGAGGAUACUAUACAACCAACAACCUCA | 0.00224 ± 0.0022
19 | GGAGUGGAUACUCUACAACCUACUACCUCA | 0.00588 ± 0.0041
20 | GGAGACGAUACUAUACAACCUACUACCAUCA | 0.00489 ± 0.002

Row | Sequence | pre-steady-state target cleavage rate
21 | GGAGACCUAACUAUACAACCAACUACCUCA | 0.00331 ± 0.0023
22 | GGAGACCAUACUAUACAACCUACUACGUCA | 0.0053 ± 0.0015
23 | GGAGAGGAUACUAUACAAACCUACUACCUCA | 0.0671 ± 0.028
24 | GGAGUGCAUACUAUACAACGUACUACCUCA | 0.00739 ± 0.0027
25 | GGAGUGGAUACUAUACAACCUACUCCUCA | 0.00475 ± 0.0027
26 | GGAGUGGAUACUAUACAACCUACUUCCUGA | 0.00267 ± 0.0023
27 | GGAGAGGAUACUAUACAACCUACUCCUCA | 0.00473 ± 0.0025
28 | GGAGACCUAACUAUACAACCUAGUACCACA | 0.00588 ± 0.0049
29 | GGAGACCUAACUAUACAACCUACUACCAGA | 0.00445 ± 0.0031
30 | GGAGACCAUACUAUACAACCUGACUACCUCA | 0.00545 ± 0.0032
31 | GGAGUGGAUACUAUACAACUCUACUACCUCA | 0.00493 ± 0.003
32 | GGAGACCUAACUAUACACCCUACUACCUCA | 0.00682 ± 0.0033
33 | GGAGACGAUACUAUACAACCUACUUGGUCA | 0.00312 ± 0.0021
34 | GGAGACGAUACUAUAGAACCUAGUACCUCA | 0.0018 ± 0.0015
35 | GGAGUGGAUUACUAUACAACCUACUACCUCA | 0.00938 ± 0.0037
36 | GGAGACGAUACUAUACGAACCUACUACCUCA | 0.00658 ± 0.0033
37 | GGAGACGAUACUAUACUAGCUACUACCUCA | 0.00469 ± 0.0025
38 | GGAGUGGAUACUAUACAACCUACUCCCUCA | 0.00426 ± 0.0017
39 | GGAGACCUUACUAUACAAACCUACUACCUCA | 0.0103 ± 0.0047
40 | GGAGACGAUACUACACAACCUACUACCUCA | 0.00692 ± 0.0032

— the supplement of paper PMC10338343
